We go through 18 compounds from ChEMBL document CHEMBL2218924, “A broad activity screen in support of a chemogenomic map for kinase signalling research and drug discovery” (Biochem J, 2013).

Assay [1] has as its target Mitogen-activated protein kinase 10 (Homo sapiens) (UniProt P53779). Particulars: at 10 µM.
Assay [2] concerns the target Vascular endothelial growth factor receptor 2 (Homo sapiens) (UniProt P35968). The following applies: at 1 µM.
The target is the same in assay [3]. The following applies: at 10 µM.
In assay [4] the target is LIM domain kinase 1 (Homo sapiens) (UniProt P53667). Particulars: at 1 µM.
Chain of LIM domain kinase 1 (Homo sapiens) (P53667 whole entry, looked up, the tested form may be a part): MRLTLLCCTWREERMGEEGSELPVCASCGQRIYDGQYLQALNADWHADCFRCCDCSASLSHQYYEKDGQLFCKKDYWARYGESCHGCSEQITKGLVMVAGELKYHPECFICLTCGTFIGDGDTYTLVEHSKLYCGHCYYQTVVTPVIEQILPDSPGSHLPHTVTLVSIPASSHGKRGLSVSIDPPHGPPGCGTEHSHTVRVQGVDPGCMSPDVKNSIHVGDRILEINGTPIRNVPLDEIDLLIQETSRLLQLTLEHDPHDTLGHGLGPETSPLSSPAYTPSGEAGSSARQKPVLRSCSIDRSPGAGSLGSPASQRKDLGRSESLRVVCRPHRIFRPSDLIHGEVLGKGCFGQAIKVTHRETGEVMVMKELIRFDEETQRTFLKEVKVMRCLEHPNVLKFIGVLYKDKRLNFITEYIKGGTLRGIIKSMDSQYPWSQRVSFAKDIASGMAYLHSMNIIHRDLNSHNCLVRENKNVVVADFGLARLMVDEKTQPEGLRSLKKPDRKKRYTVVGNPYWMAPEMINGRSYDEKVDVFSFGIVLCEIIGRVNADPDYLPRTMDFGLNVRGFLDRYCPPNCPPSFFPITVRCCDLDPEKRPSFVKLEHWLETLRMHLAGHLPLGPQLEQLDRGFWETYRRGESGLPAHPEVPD
Assay [5] shares this target. Particulars: at 10 µM.
Assay [6] concerns the target T1, Serine/threonine-protein kinase STK11 (Homo sapiens) (UniProt Q15831).
T1 sequence (whole entry): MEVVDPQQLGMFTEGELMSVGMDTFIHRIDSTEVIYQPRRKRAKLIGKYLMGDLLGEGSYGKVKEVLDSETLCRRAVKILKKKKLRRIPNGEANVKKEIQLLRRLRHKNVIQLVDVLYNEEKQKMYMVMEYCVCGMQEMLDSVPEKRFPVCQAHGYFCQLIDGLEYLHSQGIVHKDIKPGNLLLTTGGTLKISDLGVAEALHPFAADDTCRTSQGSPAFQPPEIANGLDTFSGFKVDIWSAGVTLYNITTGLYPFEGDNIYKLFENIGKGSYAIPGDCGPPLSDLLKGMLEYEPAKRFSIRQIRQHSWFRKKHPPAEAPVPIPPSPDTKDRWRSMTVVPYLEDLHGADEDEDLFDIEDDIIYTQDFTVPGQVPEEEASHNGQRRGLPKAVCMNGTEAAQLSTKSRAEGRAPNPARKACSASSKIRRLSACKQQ
Particulars: at 1 µM.

Assay [7] concerns the target T1, Serine/threonine-protein kinase STK11 (Homo sapiens). Particulars: at 10 µM.
Assay [8] addresses Serine/threonine-protein kinase 10 (Homo sapiens) (UniProt O94804). The following applies: at 1 µM.
Assay [9] has the same target. Particulars: at 10 µM.
Assay [10] deals with Tyrosine-protein kinase Lck (Homo sapiens) (UniProt P06239). Particulars: at 1 µM.
Chain of Tyrosine-protein kinase Lck (Homo sapiens) (P06239 2-509 limits assumed): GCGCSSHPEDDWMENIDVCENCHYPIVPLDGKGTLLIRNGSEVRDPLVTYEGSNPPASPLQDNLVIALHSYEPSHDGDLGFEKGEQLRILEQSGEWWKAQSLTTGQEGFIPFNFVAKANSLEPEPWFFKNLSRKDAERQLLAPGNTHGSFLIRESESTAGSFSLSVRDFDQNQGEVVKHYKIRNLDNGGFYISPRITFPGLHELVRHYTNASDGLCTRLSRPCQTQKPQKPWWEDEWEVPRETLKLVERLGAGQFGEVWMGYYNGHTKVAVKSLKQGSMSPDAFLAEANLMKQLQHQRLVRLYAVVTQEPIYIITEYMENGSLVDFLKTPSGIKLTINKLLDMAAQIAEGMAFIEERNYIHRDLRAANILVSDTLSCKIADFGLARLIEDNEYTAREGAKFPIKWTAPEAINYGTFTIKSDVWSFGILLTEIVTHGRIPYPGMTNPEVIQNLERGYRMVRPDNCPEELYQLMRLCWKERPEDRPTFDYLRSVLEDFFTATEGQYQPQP

Chain of Vascular endothelial growth factor receptor 2 (Homo sapiens) (P35968 whole entry): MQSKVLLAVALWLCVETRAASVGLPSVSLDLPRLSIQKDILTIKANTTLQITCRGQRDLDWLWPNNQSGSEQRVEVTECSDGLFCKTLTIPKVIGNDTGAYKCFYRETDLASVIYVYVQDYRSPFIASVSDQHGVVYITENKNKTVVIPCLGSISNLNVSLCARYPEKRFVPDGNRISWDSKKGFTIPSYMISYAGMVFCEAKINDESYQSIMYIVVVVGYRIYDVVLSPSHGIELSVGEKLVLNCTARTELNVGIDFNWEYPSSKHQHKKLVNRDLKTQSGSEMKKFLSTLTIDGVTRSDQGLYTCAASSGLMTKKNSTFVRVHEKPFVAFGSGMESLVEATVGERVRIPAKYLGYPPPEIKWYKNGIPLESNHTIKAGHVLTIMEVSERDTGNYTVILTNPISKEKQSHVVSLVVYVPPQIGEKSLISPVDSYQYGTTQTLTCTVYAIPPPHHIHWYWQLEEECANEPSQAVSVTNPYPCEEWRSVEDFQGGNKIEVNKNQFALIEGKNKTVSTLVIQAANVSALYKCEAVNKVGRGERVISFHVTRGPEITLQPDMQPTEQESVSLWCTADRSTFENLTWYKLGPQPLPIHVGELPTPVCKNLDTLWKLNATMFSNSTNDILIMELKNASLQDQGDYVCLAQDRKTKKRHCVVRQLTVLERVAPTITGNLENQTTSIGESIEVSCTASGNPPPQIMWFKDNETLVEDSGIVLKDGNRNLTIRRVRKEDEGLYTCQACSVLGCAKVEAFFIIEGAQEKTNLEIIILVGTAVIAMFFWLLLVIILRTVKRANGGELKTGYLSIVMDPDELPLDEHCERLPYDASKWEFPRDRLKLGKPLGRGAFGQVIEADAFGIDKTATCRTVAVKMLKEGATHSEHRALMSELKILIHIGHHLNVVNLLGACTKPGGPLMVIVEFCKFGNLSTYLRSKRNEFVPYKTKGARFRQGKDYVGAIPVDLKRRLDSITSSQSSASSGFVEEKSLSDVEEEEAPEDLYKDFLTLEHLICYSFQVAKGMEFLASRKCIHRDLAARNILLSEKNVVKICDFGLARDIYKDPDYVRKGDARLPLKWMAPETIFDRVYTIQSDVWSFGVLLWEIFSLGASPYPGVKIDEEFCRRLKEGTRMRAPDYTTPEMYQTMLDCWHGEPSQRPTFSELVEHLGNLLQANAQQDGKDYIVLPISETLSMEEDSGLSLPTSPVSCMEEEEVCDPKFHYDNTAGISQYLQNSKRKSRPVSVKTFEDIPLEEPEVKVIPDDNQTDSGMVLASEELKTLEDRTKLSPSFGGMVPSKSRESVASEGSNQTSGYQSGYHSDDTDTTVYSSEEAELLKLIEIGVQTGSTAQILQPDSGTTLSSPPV
Chain of Mitogen-activated protein kinase 10 (Homo sapiens) (P53779 whole entry): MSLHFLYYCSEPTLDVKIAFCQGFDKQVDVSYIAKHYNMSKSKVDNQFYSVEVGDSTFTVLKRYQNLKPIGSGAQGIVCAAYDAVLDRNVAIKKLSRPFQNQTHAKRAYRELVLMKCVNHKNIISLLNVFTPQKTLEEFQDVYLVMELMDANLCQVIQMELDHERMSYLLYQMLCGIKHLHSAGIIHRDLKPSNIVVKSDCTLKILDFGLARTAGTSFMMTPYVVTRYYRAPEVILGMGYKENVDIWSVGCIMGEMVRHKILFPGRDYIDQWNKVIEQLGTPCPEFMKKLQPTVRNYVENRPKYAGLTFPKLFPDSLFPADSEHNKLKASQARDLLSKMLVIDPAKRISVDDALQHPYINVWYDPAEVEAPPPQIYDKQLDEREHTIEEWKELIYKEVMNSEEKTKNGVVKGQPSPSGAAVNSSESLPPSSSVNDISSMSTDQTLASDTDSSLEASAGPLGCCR
Chain of Serine/threonine-protein kinase 10 (Homo sapiens) (O94804 whole entry, looked up): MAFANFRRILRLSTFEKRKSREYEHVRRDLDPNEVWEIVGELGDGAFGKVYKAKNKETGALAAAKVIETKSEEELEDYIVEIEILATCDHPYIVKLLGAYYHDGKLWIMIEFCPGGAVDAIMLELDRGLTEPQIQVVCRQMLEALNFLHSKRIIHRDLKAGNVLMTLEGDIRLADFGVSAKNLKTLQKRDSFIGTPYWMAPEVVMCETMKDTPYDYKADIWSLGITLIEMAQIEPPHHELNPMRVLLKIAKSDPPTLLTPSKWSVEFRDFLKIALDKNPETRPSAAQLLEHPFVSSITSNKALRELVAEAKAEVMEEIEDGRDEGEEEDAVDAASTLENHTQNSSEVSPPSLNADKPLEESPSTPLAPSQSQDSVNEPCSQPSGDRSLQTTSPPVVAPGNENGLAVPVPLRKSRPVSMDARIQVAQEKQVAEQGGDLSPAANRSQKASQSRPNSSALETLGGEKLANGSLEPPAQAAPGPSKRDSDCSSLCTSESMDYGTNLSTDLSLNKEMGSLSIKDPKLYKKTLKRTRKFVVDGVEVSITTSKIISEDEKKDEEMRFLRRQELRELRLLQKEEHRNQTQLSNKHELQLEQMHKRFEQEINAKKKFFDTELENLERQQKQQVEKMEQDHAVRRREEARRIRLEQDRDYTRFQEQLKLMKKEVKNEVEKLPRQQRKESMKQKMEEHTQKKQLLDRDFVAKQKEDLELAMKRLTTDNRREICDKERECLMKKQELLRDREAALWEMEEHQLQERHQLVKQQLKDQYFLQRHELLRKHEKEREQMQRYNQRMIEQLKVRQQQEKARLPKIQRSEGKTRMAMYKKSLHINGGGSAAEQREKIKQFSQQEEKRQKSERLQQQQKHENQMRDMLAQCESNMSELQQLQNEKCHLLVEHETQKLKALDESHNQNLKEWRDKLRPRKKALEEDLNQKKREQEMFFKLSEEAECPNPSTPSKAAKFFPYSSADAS

As to `Nc1n[nH]c2nnc(-c3c(-c4ccccc4)nn4ccccc34)cc12`, the residual activity in assay [1] worked out at 0%; in assay [2], 86%; in [3], 59%; in assay [4], 82%; in [5], 85%; in [6], 91%. Also, the residual activity in assay [7] is 94%; in assay [8] it was 80%; in assay [9], 29%; in assay [10], 88%.

As to `Ic1cccc(CSc2nnc(-c3ccncc3)o2)c1`, the residual activity was 68% in [1]; 77% in assay [2]; 65% in [3]; 84% in [4]; 75% in [5]; 96% in assay [6]. The residual activity in assay [7] was determined as 94%; in assay [8], 104%; in assay [9], 95%; in assay [10] it was 58%.

Consider `Cc1cccc(-c2[nH]c(C(C)(C)C)nc2-c2ccc3c(c2)OCO3)n1`, for which the residual activity came to 85% in [1]; 101% in assay [2]; 79% in assay [3]; 95% in assay [5]; 102% in assay [6]; 101% in assay [7]. Besides, the residual activity was found to be 87% in assay [8], 106% in [9] and 146% in assay [10].

With `Nc1nc(Nc2ccc(S(N)(=O)=O)cc2)nn1C(=S)Nc1c(F)cccc1F`, the residual activity in assay [1] was determined as 3%; in [2] it was 0%; in [3] it was 0%; in [4] it was 5%; in [5], 2%; in assay [6], 87%. For the same compound, the residual activity in assay [7] turned out to be 41%; in [8], 0%; in [9], 0%; in assay [10] it was 4%.

On to `N#C/C(=C(\N)Sc1ccc(N)cc1)c1ccccc1C(F)(F)F`, for which the residual activity in assay [1] amounted to 83%; in assay [2], 97%; in assay [3] it was 97%; in [4], 91%; in [5] it was 85%; in assay [6] it was 105%. In addition, the residual activity in assay [7] was determined as 93%; in assay [8], 69%; in [9], 83%; in assay [10], 83%.

For the compound `Nc1cccc(-c2cc3c(Oc4cccc(O)c4)ncnc3[nH]2)c1`, the residual activity in [1] came to 57%; in assay [2] it was 5%; in assay [3] it was 2%; in assay [4], 14%; in assay [5] it was 4%; in assay [6], 67%. Moreover, the residual activity in assay [7] turned out to be 11%; in assay [8] it was 34%; in assay [9], 9%; in [10], 3%.

Take `Cc1cc(Nc2nc(-c3ccccc3)nc3ccccc23)n[nH]1`: the residual activity worked out at 12% in [1]; 5% in assay [2]; 1% in [3]; 51% in assay [4]; 18% in assay [5]; 71% in assay [7]. The figures for the residual activity in assay [8], in [9] and in assay [10] were 50%, 10% and 23%, respectively.

Take `Oc1c2ccccc2c2c3c(cccc13)N=N2`: the residual activity was -6% in assay [1]; 17% in [2]; 3% in [3]; 64% in assay [4]; 30% in [5]; 75% in assay [6]. In addition, the residual activity in assay [7] was 41%; in assay [8], 87%; in assay [9], 62%; in assay [10] it was 70%.

Take `C[C@@H](N)[C@H]1CC[C@H](C(=O)Nc2ccncc2)CC1`: the residual activity in assay [1] was 86%; in [2] it was 113%; in assay [3], 108%; in assay [5], 89%; in assay [6], 97%; in [7], 96%. In addition, the residual activity in [9] was determined as 59%.

`CC(C)n1cnc2c(NCc3ccccc3)nc(NCCCO)nc21`: the residual activity in assay [1] amounted to 58%; in assay [2], 98%; in assay [3], 93%; in assay [4], 92%; in [5], 88%; in [6] it was 105%. Further, the residual activity in [7] stood at 101%; in [8], 102%; in assay [9], 96%; in assay [10], 89%.

Regarding `CC(=O)c1ccc(N2CCOCC2)cc1O`, the residual activity in assay [1] was found to be 85%; in assay [2], 106%; in assay [3], 91%; in [4] it was 104%; in assay [5], 83%; in [6], 97%. Moreover, the results for the residual activity in assay [8] and in assay [9] were 102% and 90%, respectively.

Turning to `CCOc1cc2ncnc(Nc3cccc(Br)c3)c2cc1OCC`, the residual activity was found to be 11% in [1]; 54% in assay [2]; 13% in assay [3]; 107% in assay [4]; 49% in assay [5]; 98% in [6]. The residual activity in assay [7] stood at 94%; in [8], 23%; in [9] it was 10%; in assay [10] it was 39%.

Turning to `O=C1Nc2ccc(Br)cc2/C1=C\c1cc2c([nH]1)CCCC2`, the residual activity in assay [2] was determined as 12%; in [3], 4%; in assay [6], 97%; in assay [7], 99%; in [8], 74%; in [9], 76%.

Turning to `Cc1cncc2cccc(S(=O)(=O)N3CCCN(C(=O)CN)C[C@H]3C)c12`, the residual activity in assay [1] was found to be 124%; in [2], 99%; in assay [3] it was 74%; in assay [4] it was 92%; in [5], 51%; in [6] it was 91%. Besides, the residual activity in assay [7] was found to be 69%; in [8] it was 54%; in assay [9] it was 21%; in assay [10], 97%.

For the compound `CO[C@H]1[C@@H](OC)C[C@H](C)[C@@H](OC)C2=CC(=O)C=C(NC(=O)/C(C)=C/C=C/[C@H](OC)[C@@H](OC(N)=O)/C(C)=C/[C@@H]1C)C2=O`, the residual activity amounted to 110% in assay [1]; 97% in assay [2]; 87% in assay [3]; 109% in [4]; 90% in assay [5]; 97% in assay [6]. In addition, the residual activity in assay [7] was 90%; in assay [8] it was 100%; in assay [10], 142%.

Take `CCN(CC)C(=O)c1ccc(Nc2nc(OCC3CCCCC3)c3nc[nH]c3n2)cc1`: the residual activity in assay [1] is -4%; in assay [2], 33%; in assay [3], 3%; in [4] it was 39%; in assay [5], 10%; in assay [8], 45%. For the same compound, the figures for the residual activity in assay [9] and in assay [10] were 13% and 10%, respectively.

Take `COc1cc2ncnc(Nc3ccc(O)c(Br)c3)c2cc1OC`: the residual activity in assay [1] was 13%; in assay [2] it was 30%; in [3] it was 4%; in [4], 78%; in [5], 49%; in assay [6], 106%. For the same compound, the residual activity in assay [7] is 97%; in assay [8], 17%; in [9], 8%; in [10], 27%.

For the compound `Cc1ccc(S(=O)(=O)/C=C/C#N)cc1`, the residual activity in [1] stood at 84%; in [2] it was 101%; in assay [3] it was 95%; in assay [4], 92%; in assay [5], 92%; in assay [6] it was 94%. The residual activity in assay [7] was determined as 100%; in [8] it was 109%; in assay [9], 108%; in [10], 96%.
